Compounds with a hit are over-represented: about 14% of the library has one in this group of screens.
MARV entry inh: Marburg virus entry inhibition; hit rate 1.8% among 300,000; AID 540276; Potency, µM (doses to about 37.8 µM), inactives show at the top dose activity change, negative = inhibition, hits mostly inhibitors; Marburg virus pseudotyped entry inhibition, cell reporter; calls by dose curve; tested in HEK293 cells; further: potency means the concentration at half of the fitted maximal effect
HCV inhibitor: inhibitors of hepatitis C virus infection; hit rate 3.4% among 340,000; Huh7.5.1 HCVcc-Cre infection, luciferase reporter, 44 h; Potency, µM (top dose mostly 41.8 µM), without a hit: top-dose activity change, negative = inhibition, hits mostly inhibitors; further: potency means the concentration at half of the fitted maximal effect
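HCVcc-Cre virus at an moi near 0.5 was added right after compound to cells cultured 4 h from seeding (1,000 cells/well). Luciferase activity was determined 44 h later, 15 min after substrate addition at RT.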
Pf growth 48h: inhibits P. falciparum growth in the first generation, 48 h | hit rate 5.9% among 310,000 | P. falciparum luciferase growth in erythrocytes, 48 h | AID 504832 | Potency, µM (doses to about 28.7 µM), for inactives: at the top dose activity change, negative = inhibition, actives largely listed as inhibitors; further: potency means the concentration at half of the fitted maximal effect
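Here the parasites carry a stable luciferase gene and grow inside erythrocytes in Albumax-based RPMI medium with compound for one erythrocytic cycle. Activity is scored as loss of luminescent signal.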
LASV entry inh: Lassa virus entry inhibition | Potency, µM (top dose mostly 37.9 µM), inactives show at the top dose activity change, negative = inhibition, most hits filed as inhibitors | hit rate 1.2% among 300,000 | Lassa virus pseudotype entry inhibition, cell reporter; calls by dose curve; tested in HEK293 cells; further: potency means the concentration at half of the fitted maximal effect; nearly all actives have a fitted effect of over 50% in size
Pf growth 96h: P. falciparum growth inhibition at 96 hour, primary screen for plastid delayed-death inhibitors | P. falciparum luciferase reporter growth, 96 h | Potency, µM (titrated, usually from 28.7 µM), without a hit: at the highest dose activity change, negative = inhibition, usual class: inhibitors | hit rate 6.9% among 320,000 | AID 504834; further: potency means the concentration at half of the fitted maximal effect
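P. falciparum expressing integrated firefly luciferase grown in erythrocytes (2% hematocrit, 0.05% parasitemia final) with compounds for 96 hours at 37 C, 5% CO2. Growth inhibition read as loss of luminescence after adding luciferase detection reagent.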
HCMV antiviral: blocks human cytomegalovirus replication; HFF cells, HCMV-luciferase reporter, 72 h; hits give low values; activity change, negative = inhibition, % at 57.5 µM; hit rate 4.5% among 410,000; AID 1259415; in the data active means activity change below about -60%; inconclusive means no clear call, values can overlap the other calls; inactive means above about -39%
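Cell-based, HFFs, 1000 cells/well, 16 h 37C; cpds in DMSO + HCMV-luc, MOI 1 PFU/cell; 72 h 37C; OneGlo luminescence after 5 min RT; norm. to buffer vs Salinomycin 10uM.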
* marks the source's active call; other numbers are inactive results; ? = inconclusive; . = no result given; [ ] = another dose, or the depositor's remark. Unless noted, the call rests on the fitted dose curve; in most records, active means well fitted inhibition curve with a large enough effect; inconclusive means small, poorly fitted or top-dose-only effect, or another doubt; inactive means no such curve, though single readings can be large or run the other way. On the % scale 0 is the no-effect control and ±100 the full control effect.

SMILES	MARV entry inh	HCV inhibitor	Pf growth 48h	LASV entry inh	Pf growth 96h	HCMV antiviral
COC(=O)c1sc2cc(C(F)(F)F)cnc2c1-c1cccnc1	?	0.56µM*	-12%	5%	25%	12
COc1ccccc1C(=O)N1CCN(C(=O)[C@H]2O[C@@H](n3ccc(N)nc3=O)[C@H](O)[C@@H]2O)CC1	.	.	.	.	.	-17
O=C(NCCN1CCN(C(=O)c2ccc(Br)cc2)CC1)c1ccc(Br)cc1	-1%[46.1 µM]	?	-1%	-21%[46.1 µM]	6%	-66*
O=C(NCc1ccccc1Cl)c1ccc2oc(=O)n(Cc3ccccc3)c2c1	.	.	.	?	.	-21
CCSc1ncc(Cl)c(C(=O)Nc2ccccc2OC)n1	.	-7%	?	.	-5%	56
CCCC1(C(=O)OCC)NC(c2ccc(N(C)C)cc2)C2C(=O)N(c3ccc(OCC)cc3)C(=O)C21 (stereo not drawn)	-18%	12%	12µM*	0%	?	-21
CN(C)CCNC(=O)c1ccc(-n2c(-c3ccccc3)cc3c2CCCCC3)cc1	.	.	.	-10%[46.1 µM]	.	?
CCOC(=O)C(C)Sc1nnc(Cc2cc(=O)[nH]c(=O)[nH]2)n1-c1ccc(Cl)cc1 (stereo not drawn)	.	2%	3%	.	-1%	.
Cc1ccc(-n2c(SCc3nc(-c4ccc(Cl)cc4)no3)nnc2-c2ccncc2)cc1	?	.	.	-18%[46.1 µM]	.	-23
CCC(Cc1ccccc1)NC(=O)CN1C(=O)CSc2ncccc21 (stereo not drawn)	.	13µM*	3%	.	?	-24
O=[N+]([O-])NC1=NCN(Cc2ccco2)CN1Cc1ccco1	0.28µM*	?	16%	9%	-22%	?
COc1ccc(Nc2nc(N(C)c3ccccc3)nc(N)c2[N+](=O)[O-])cc1	3%[46.1 µM]	?	-3%	-6%	8%	-31
CCCCc1c(-c2ccccc2Br)ncn1CCc1ccccc1OC	.	.	.	.	.	-93*
CCCn1c(=O)c(C(=O)NCc2ccccc2Cl)c(O)c2ccccc21	1%	13µM*	-24%	?	30%	-37
CCOC(=O)c1c(-c2ccc(C)o2)csc1NC(=O)CN1CCOCC1	?	?	.	?	?	3
CC1CCCCN1S(=O)(=O)c1ccc(C(=O)Nc2nnc(-c3ccccc3Cl)o2)cc1 (stereo not drawn)	13µM*	?	.	?	4%	?
Oc1cc2c(cc1O)[C@@H](c1ccccc1)CNCC2	-21%	2%[8.37 µM]	?	-25%	-75%	8
Cc1nonc1OCCNc1ccc([N+](=O)[O-])cc1[N+](=O)[O-]	?	16%	4%	-8%	49%	-38
CCOC(=O)C1CCN(c2c(C(=O)c3ccc(OC)cc3)cnc3ccccc23)CC1	-6%[46.1 µM]	.	.	.	.	-8
Cn1ccnc1SCc1cn2cc(Br)ccc2n1	6.3µM*	6%	194%	?	325%	-17
CCCCNC(=O)CSc1nc2ccccc2c(=O)n1CC1COc2ccccc2O1 (stereo not drawn)	-2%	2.8µM*	?	-1%	?	37
COc1cccc2cc(C(=O)Nc3ccc(C)cc3)c(=O)oc12	.	.	.	1%[46.1 µM]	.	6
Clc1ccc([C@H](Cn2ccnc2)OCc2csc3c(Cl)cccc23)c(Cl)c1	.	.	?	.	5.7µM*	.
COCCNC(=O)c1cc2c(c(-c3cccc(C#Cc4ccc(OC)c(OC)c4)c3)n1)[C@H](CCO)N(S(=O)C(C)(C)C)C2 (stereo partly drawn)	.	.	.	.	.	-6
CC(C)CN1C=C2C(=O)C(C)(OC(=O)C3CCCC3)C(=O)C=C2C=C1c1ccsc1 (stereo not drawn)	.	6%	?	.	10µM*	33
SMILES	MARV entry inh	HCV inhibitor	Pf growth 48h	LASV entry inh	Pf growth 96h	HCMV antiviral
O=C(CCCCn1c(=O)c2ccccc2n(Cc2ccccc2F)c1=O)NCc1ccc2c(c1)OCO2	22%[46.1 µM]	.	.	-23%[46.1 µM]	.	22
N#CCC(=O)N/N=C\c1cc(Br)ccc1OC/C=C/c1ccccc1	13%[46.1 µM]	?	-7%	1%[46.1 µM]	2.9µM*	23
CN1C(CC(O)c2ccccc2)CCCC1CC(O)c1ccccc1 (stereo not drawn)	.	-4%	?	.	-1%	?
NC12CC3CC(C1)CC(O)(C3)C2	12%	0%	15%	25%	10µM*	19
CCc1ccc(-c2nn(CC(=O)NC3CCCC3)c3c2cnc2ccc(C)cc23)cc1	.	.	.	0%[46.1 µM]	.	2
CN1CCCN(CC(O)COCc2cccs2)CC1 (stereo not drawn)	0%	34%	13%	2%	24%	-15
COc1ccc(/C(C)=N/NC(=O)c2ccc(CSc3nncn3C)cc2)cc1	?	16%	?	17%	4.1µM*	2
CC(C)NC(=O)C1Cc2c(-c3ccc4c(c3)OCO4)ccnc2O1 (stereo not drawn)	.	.	.	.	.	-29
O=C(N/N=C/c1c(O)ccc2ccccc12)C(=O)N1CCCC1	.	.	.	.	.	-75*
CC(C)Cn1c(=O)c(C(=O)NCc2ccccn2)c(O)c2ccccc21	?	-2%	12µM*	?	-1%	-22
Cc1cc(=O)[nH]c(N2CCN(c3ccc(Cl)cc3)CC2)n1	?	?	.	4%[46.1 µM]	.	-7
O=c1c2ccccc2nc(-c2ccc(Cl)cc2Cl)n1CCCn1ccnc1	?	-8%	?	1%	?	?
C=CCn1c(SCC(=O)Nc2cccnc2Cl)nnc1-c1ccccc1F	-7%	-6%	-8%	?	-14%	-65*
CNC(C(=O)c1ccccc1)C(OC(C)=O)c1cccc([N+](=O)[O-])c1 (stereo not drawn)	5%	1%	?	14%	2.9µM*	27
COc1ccc(CCNC(=O)COC(=O)Cn2cnc3ccccc32)cc1OC	6%[46.1 µM]	5%	-4%	13%	14%	-2
COC(=O)C1=C(c2ccc(OCc3ccccc3)cc2)C[C@@H]2CC[C@H]1N2C(=O)NCc1cccc(C(F)(F)F)c1	.	13µM*	4.1µM*	.	1.9µM*	-32
COc1cccc(C#CC2=CC(=O)CC(C)(C)C2)c1	.	.	.	.	.	2
COc1ccc(-c2noc(N(C)CC(=O)Nc3cccc(C(F)(F)F)c3)n2)cc1	-12%	11µM*	80%	-18%	6%	36
CCOC(=O)C1=C(Nc2ccc(Cl)cc2)OCC1=O	10%	-9%	12µM*	9%	2.6µM*	-31
CCOc1ccccc1C(C(=O)NC1CCCC1)N(Cc1ccco1)C(=O)CNC(=O)c1ccco1 (stereo not drawn)	11%	12%	8.3µM*	4%	?	33
CCN(c1ccccc1)S(=O)(=O)c1ccc(-c2cc(C)no2)s1	.	.	.	?	.	0
COc1cccc(/C=C2\SC(N)=NC2=O)c1OS(=O)(=O)c1ccccc1	-1%[46.1 µM]	-1%	-11%	10%[46.1 µM]	44%	2
CCOC(=O)N1CCN(c2ccccc2OC)CC1	-17%	1%	86%	18%	17%	-15
Nc1scc2c(C(=O)N/N=C/c3ccc(Cl)cc3)nn(-c3ccccc3)c(=O)c12	?	-26%	?	?	5.2µM*	?
O=C(c1cnc(Cc2c[nH]c3ccccc23)c(I)c1)N1CCN(Cc2ccccc2)CC1	.	.	.	.	.	-26
S=C(NCCCc1ccccc1)Nc1ccc(Cl)cc1	5%	?	0%	-27%	67%	-98*
Cn1c(=O)oc2cc(S(=O)(=O)N3CCC(C(=O)N4CCN(c5ccccc5F)CC4)CC3)ccc21	-1%[46.1 µM]	.	.	-8%[46.1 µM]	.	-16
COc1ccccc1NS(=O)(=O)c1cc(NC(=O)C(C)C)ccc1N1CCCCC1	0.79µM*	?	-20%	?	?	-38

Source: PubChem (National Center for Advancing Translational Sciences (NCATS))
